SMILES strings stand for the structures. Several values for one entry are separate records, joined by “and”; a condition that tells them apart may be missing. Equal entries are not always repeated. Screen size: about 370,000 compounds; about 2,400 (0.65%) were called active.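 How the source made its calls: active means inhibition above the screen-wide mean plus 3 SD (cut at about 13% in these data); inactive means the rest.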 The full list was thinned out, with actives kept by preference. Some structures have more than one record in an assay (separate samples or runs), and their calls can disagree.

In the assay the test system is HIV-1 integrase (with human LEDGF/p75). As to the kind of experiment: blockers of LEDGF/p75-dependent integrase strand transfer – biochemical, TR-FRET, high throughput, primary screen (AID 743269).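 Further: signal is the Cy5 over europium emission ratio at 671 and 618 nm; 0% = plate median of compound wells.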 Conditions: TR-FRET IN-LEDGF/p75 DNA integration, Eu/Cy5; at 3.7 µM; stronger effect = higher value. Background: In TR-FRET formats the signal depends on donor and acceptor labels being close together.
On to `CO/N=C(\C(=O)N[C@@H]1C(=O)N2C(C(=O)O)=C(COC(C)=O)CS[C@H]12)c1csc(N)n1` (stereo in doubt), for which the inhibition (in general, the relative decrease from the control value, in per cent) is 14.1% (active) and 6.2% (inactive) and 17.6% (active). Under `COc1c(O)cc2oc(-c3ccc(O)c(O)c3)cc(=O)c2c1O` stands 34.7% (active). For `C=CCN1C(=O)[C@@H](CC(=O)NCCCCc2ccccc2)[C@]2(C(=O)OCC)CCCCC/C=C/12`, the inhibition was -2.38% (inactive).

As to `COC(=O)[C@]12C[C@H](CC(=O)NCc3ccccc3)C(=O)N(Cc3ccccc3)C1=C[C@H](COCc1ccccc1)O[C@@H]2C`, the inhibition is -1.62% (inactive). Consider `O=C(NC1CCC1)c1ccc(C#CC2CC2)cn1`, for which the inhibition was 0.75% (inactive). Under `CN(C)/C=C/C(=O)c1cnc2sccn2c1=O` stands 16.3% (active); under `C#CCN([C@H](C(=O)OC)C(C)CC)S(=O)(=O)c1ccccc1Br` (stereo not given in full), 2.37% (inactive); under `COc1ccc(CCC(C)N2CCc3ccccc3C2)cc1` (stereo not given), 0% (inactive). Under `O=C1OC(NC(=O)c2ccccc2)C(N2CCOCC2)=C1Cl` (stereo not given) stands 1.92% (inactive). Turning to `CCOC(=O)C1=C(C)c2ccccc2OC1C(=O)OCC` (stereo not given), the inhibition is 0.5% (inactive). The figure for `CN(Cc1ccc(F)cc1)C(=O)CN1C(=O)c2ccccc2S1(=O)=O` is 18% (active); for `COc1ccnc(NC(=S)N2CCN(c3ncc(C(F)(F)F)cc3Cl)CC2)c1` it is 4.7% (inactive); for `COC(=O)[C@]12C[C@H](CC(=O)N3CCN(C(=O)C4CC4)CC3)C(=O)N(CCC3=CCCCC3)C1=C[C@H](C(C)C)O[C@@H]2C1CC1` it is -2.49% (inactive).

Take `COc1cc(/C=C/C(=O)n2cnc3ccccc32)cc(OC)c1OC`: the inhibition was -2.83% (inactive). The figure for `Cc1cc2nc3c(=O)[nH]c(=O)nc-3n(C[C@H](O)[C@H](O)[C@H](O)CO)c2cc1C` is -0.23% (inactive). Under `Cc1sc2ncnc(SCC(=O)Nc3ccc(CN4CCCC4)cc3)c2c1C` stands -2.64% (inactive); under `COc1ccc2[nH]c3c(C)c4cc[n+](C)cc4c(C)c3c2c1`, 28% (active); under `COC(=O)c1cccc(Cn2ccc3ccc(-c4ccc5ccn(C(=O)C6CCCCC6)c5c4)cc32)c1`, 0.91% (inactive).

Consider `N#CCC[C@H]1CC[C@]2(CCCN(Cc3ccc(Cl)cc3)C2)O1`, for which the inhibition is 0.5% (inactive). Under `CCCCCN1CCCCC(NC(=O)C(C)CCC)C1=O` (stereo not given) stands -0.51% (inactive).

Regarding `CCN1CCN(C(=O)C2CCN(S(=O)(=O)c3cc(Cl)ccc3Cl)CC2)CC1`, the inhibition is 1.63% (inactive).

Turning to `Cc1cc(C)c2nc(-c3ccco3)cc(C(=O)O)c2c1`, the inhibition is 57.2% (active). The figure for `COC(=O)[C@]12C[C@H](CC(=O)NCCCN3CCCC3=O)C(=O)N(CCc3ccc(OC)c(OC)c3)C1=C[C@H](COCc1ccccc1)O[C@@H]2C` is -3.08% (inactive).

As to `Cc1cc(=O)oc2c3c(cc(OCC(=O)NCC(O)c4ccccc4)c12)OC(C)(C)CC3` (stereo not given), the inhibition was -5.46% (inactive). `COc1ccc2c(c1)CN1CN(CCc3ccccc3)S(=O)(=O)CC21` (stereo not given): the inhibition was 3.16% (inactive). With `O=C(CC1(O)C(=O)N(CN2CCOCC2)c2ccccc21)c1ccccc1` (stereo not given), the inhibition was 3.55% (inactive). The figure for `CCOC(=O)[C@]12CCCC=C1N(Cc1ccc(OC)cc1)C(=O)[C@@H]2CC(=O)N1CCOCC1` is 4.73% (inactive). Regarding `Cc1ccc(C(=O)N2CCCc3ccccc32)c(Cl)c1`, the inhibition is 38% (active). With `COC(=O)c1cc(S(=O)(=O)N2CCN(c3ccccc3C)CC2)cn1C`, the inhibition is -0.95% (inactive). Under `CCOC(=O)[C@]12CCCC3=C1N(CCC3)C(=O)[C@@H](CC(=O)N1CCSCC1)C2` stands 4.16% (inactive); under `C=CCN(C(=O)[C@@H](CCCC)[C@@H](O)c1ccc(Cl)cc1)c1ccccc1`, 2.74% (inactive). With `Cc1ccc(-c2nnc(SCC(=O)Nc3ccc(Oc4ccccc4)cc3)n2Cc2ccco2)cc1`, the inhibition is -1.74% (inactive). Consider `CN(Cc1ccccc1)C(=O)CCNC(=O)Cn1cnc2ccccc2c1=O`, for which the inhibition was -0.32% (inactive). As for `O=C(O)Cn1c(Cc2ccccc2)nc2ccccc21`, the inhibition was -1.98% (inactive). The figure for `COc1ccc(C2CC=C(C(=O)O)C(c3ccccc3F)N2S(=O)(=O)c2ccc(C)cc2)cc1OC` (stereo not given) is -2.7% (inactive); for `CN(CC(=O)Nc1ccc(S(=O)(=O)N2CCCC2)cc1)Cc1ccc(Cl)c(Cl)c1` it is 30.4% (active); for `CCOC(=O)[C@]12CCCC=C1N(CCCOC)C(=O)[C@@H]2CC(=O)N1CCOCC1` it is 4.81% (inactive). The figure for `O=C(NCc1ccco1)C1CCCN(S(=O)(=O)c2ccc(Cl)s2)C1` (stereo not given) is -0.9% (inactive); for `Cc1ccc(NC(=S)NNC(=O)CSc2nnc(SCc3ccccc3Cl)s2)cc1` it is 3.99% (inactive).

Take `COCCNC(=S)c1ccc(OC)cc1`: the inhibition was -1.56% (inactive). For `COc1ccc(C2C(C#N)=C(N)Oc3n[nH]c(C)c32)cc1CN1CCN(c2ccc(F)cc2)CC1` (stereo not given), the inhibition is 6.04% (inactive).

As for `O=C(Nc1ccccc1C(=O)N1CCCCC1)c1ccco1`, the inhibition was 6.1% (inactive). Under `CCOC(=O)c1ccn(-c2nc(-c3ccco3)cc(C(F)(F)F)n2)n1` stands -1.1% (inactive).

Regarding `Cc1ccccc1CN1CCCCC(NC(=O)Nc2ccccc2F)C1=O` (stereo not given), the inhibition was -1.11% (inactive). The figure for `CCn1c(=O)n2n(c1=O)[C@@]1(C=C3CCCC[C@H]32)N=C(NC(=O)c2ccccc2)N(Cc2ccccc2)[C@H]1Cc1ccccc1` is 2.19% (inactive). The figure for `FC(F)(F)c1cccc(NC(=S)OC2CCC23CCC(c2ccccc2)CC3)c1` (stereo not given) is 2.54% (inactive). As for `Cc1ccccc1NC(=O)COC(=O)c1ccc(Sc2ncn[nH]2)c([N+](=O)[O-])c1`, the inhibition is -3.54% (inactive).

Turning to `CN1C[C@]2(C=C3CCCCC3n3c(=O)n(-c4ccccc4)c(=O)n32)N=C1NC(=O)c1ccccc1` (stereo not given in full), the inhibition is 0.62% (inactive).

As for `COc1ccccc1/C=C/C1=NC(=C\N(C)C)/C(=O)O1`, the inhibition is -2.48% (inactive).

For the compound `CCOC(=O)C1(Cc2ccccc2)CCN(Cc2cn(C(C)=O)c3ccccc23)CC1`, the inhibition was -1.3% (inactive). Under `O=C(CN1C(=O)c2ccccc2S1(=O)=O)N1CCc2ccccc21` stands -3.85% (inactive); under `CCOc1ccc(Oc2c(Cl)cnn(-c3ccc(C)cc3)c2=O)cc1`, -2.65% (inactive); under `O=C(Nc1nnc(-c2ccccc2F)s1)c1ccccc1F`, 5.09% (inactive). Take `C[C@@H]1CN([C@@H](C)CO)C(=O)c2cccc(NC(=O)Nc3cccc4ccccc34)c2O[C@H]1CN(C)S(=O)(=O)c1ccccc1F`: the inhibition is 3.05% (inactive).

As for `Cc1c(CC(=O)N2CCN(C(=O)C3COc4ccccc4O3)CC2)c(=O)oc2c(O)c(O)ccc12` (stereo not given), the inhibition is 67.8% (active). The figure for `COc1ccccc1C1C(C#N)=C(N)Oc2c1c(-c1ccccc1)nn2-c1ccccc1` (stereo not given) is 43.4% (active). Under `C=CCN1C(=O)[C@H](CC(=O)N2CCN(C(=O)OCC)CC2)[C@@]2(C(=O)OCC)CCCC=C12` stands -0.39% (inactive). Turning to `C=CCn1c(=S)[nH]c2scc(-c3ccco3)c2c1=O`, the inhibition is 42.3% (active). Turning to `CC(=O)OCC1(O)CC23CCC4c5ccoc5CCC4(C)C2CCC1C3` (stereo not given), the inhibition is 36.9% (active). With `CCOC(=O)c1c(C)oc(C)c(C(=O)OCC)c1=O`, the inhibition was 3.08% (inactive). Under `COc1ccc(-n2c(SCC(=O)Nc3ccc4c(c3)OCCO4)nnc2-c2ccc(Cl)cc2)cc1` stands 3.45% (inactive); under `CC(=O)Nc1nc2ncccn2c1-c1ccc(C(F)(F)F)cc1`, 4.33% (inactive).

`Cc1nc2ccccc2n1C(=O)N1CCOCC1`: the inhibition is -1.41% (inactive). Regarding `CCOC(=O)c1ccc(NC(=O)CSc2ncccn2)cc1`, the inhibition is 21.2% (active). In the case of `O=C(COC(=O)CCC(=O)c1cccs1)NCc1ccco1`, the inhibition was 38.8% (active). The figure for `Cc1c(C)c2c(OCC(=O)N[C@@H](C(=O)O)c3ccccc3)cc3c(c2oc1=O)CCC(C)(C)O3` is -4.85% (inactive); for `CCCOc1ccc(Oc2c(Cl)cnn(Cc3cccc4ccccc34)c2=O)cc1` it is -4.41% (inactive). Under `Cc1c(Cl)cnc(NC(=O)COC(=O)C2CCCC2)c1Cl` stands 3.73% (inactive); under `O=C(CCCCCN1C(=O)C2C3C=CC(C3)C2C1=O)Nc1ccccn1` (stereo not given), 1.71% (inactive); under `COc1cccc(NC(=O)COC(=O)/C=C/c2ccco2)c1`, 20.4% (active). Under `CCOc1ccc(-n2c(SCC(=O)Nc3cc(C)c(NC(=O)c4ccccc4)cc3OC)nnc2-c2cccc(Cl)c2)cc1` stands -4.78% (inactive); under `COc1ccc(-n2c(COc3ccccc3)nnc2SCC(=O)Nc2ccc3c(c2)OCO3)cc1`, -0.67% (inactive). `CCOc1ccc(-n2c(SCC(=O)Nc3cc(C)c(NC(=O)c4ccccc4)cc3OC)nnc2-c2cccs2)cc1`: the inhibition is 1.97% (inactive). As to `COC(=O)C[C@H]1CC[C@H]2[C@H](COc3ccc(NC(=O)C4CC4)cc3C(=O)N2C)O1`, the inhibition is 2.4% (inactive). Under `O=S(=O)(c1ccccc1)N1CCC(c2nc3ccccc3o2)CC1` stands -3.8% (inactive). As to `O=C(NCC1COc2ccccc2O1)c1ccc(NC(=O)c2cc(F)ccc2F)cc1` (stereo not given), the inhibition is -2.1% (inactive). Under `Cc1ccc(C(=O)OC(C)CN2CCOCC2)cc1` (stereo not given) stands 57.5% (active); under `O=S1(=O)c2c(cccc2N2CCSCC2)Oc2ccccc2CN1Cc1cn(Cc2ccc(F)cc2)nn1`, -4.35% (inactive). The figure for `Cc1ccc(S(=O)(=O)N(C)C)cc1NC(=O)COC(=O)C1COc2ccccc2O1` (stereo not given) is 1.74% (inactive); for `COC(=O)[C@H](C(C)C)N(CCc1cn(Cc2ccccc2)nn1)S(=O)(=O)c1ccc(F)cc1Br` it is -1.7% (inactive).

For the origin of these results see PubChem BioAssay AID743269 (The Scripps Research Institute Molecular Screening Center, 2014).
